Measured values: PubChem BioAssay (NCATS)
Where “and” joins values, the source holds several entries; their conditions need not be identical. Equal entries are not always repeated. Inconclusive results are not listed. Entries that show only a call come without a potency. Calls of active or inactive are those of the source. Unless noted, calls follow the shape of the dose curve; as a rule, active = well fitted curve in the direction sought with a large enough effect; inconclusive = small, poorly fitted or top-dose-only effect, or another doubt; inactive = no such curve, though single readings can be large; an effect the other way counts as inactive or inconclusive.

What was measured:
[1] = Cellular Toxicity (caspase-3) HepG2 (AID 654);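 also: cells exposed to compound for 16 hours before reading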
Method in brief: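 HepG2 cells (1500/well) in complete medium were treated with compounds for 16 hr at 37 °C. Caspase-3/7 activity was then read as luminescence from peptide-aminoluciferin cleavage. AC50 came from Hill fits, normalized to DMSO and 100 uM tamoxifen.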

[2] = Cellular Toxicity (caspase-3) Renal Proximal Tubule (AID 667); details: renal proximal tubule cells; at 91.7 µM (top of the series), primary cells freshly taken from rat, solvent-only wells 0%, staurosporine 100% unless noted;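 also: cells exposed to compound for 16 hours at 37 °C before detection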
Method in brief: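 Luminescent caspase 3/7 signal from peptide-aminoluciferin cleavage measures apoptosis in freshly isolated rat kidney proximal tubule cells after 16 h compound exposure. Concentration-response data are normalized to DMSO and 10 uM staurosporine, and AC50 values come from Hill equation fits.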

[3] = MultiTox-Fluor Cytotoxicity Assay - LYMP1-002 - Live Cells (AID 955)
Method in brief: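 Human lymphoblastoid LYMP1-002 cells, 2500/well in complete medium, rested 5 hr at 37 C, then exposed to compounds for 16 hr at 37 C. Live-cell protease cleavage of GF-AFC read by fluorescence (Ex/Em 405/510) after 60 min at room temperature; AC50 from Hill fits.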

[4] = Cell Viability - LYMP2-013 (AID 970); also: nearly all actives have a fitted effect of over 55% in size
Method in brief: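 Human lymphoblastoid cells, 2500/well, were preincubated 5 hr at 37 C, then treated with compounds for 24 hr at 37 C in complete medium. Intracellular ATP was read by CellTiter-Glo luminescence; AC50 from Hill-equation fits of concentration-response data.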

[5] = Cell Viability - LYMP2-024 (AID 988); also: nearly all actives have a fitted effect of over 60% in size
Method in brief: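 Human lymphoblastoid cells (2500/well) in complete medium were preincubated 5 hr at 37 C, then exposed to compounds for 24 hr at 37 C. Intracellular ATP was read by CellTiter-Glo luminescence; AC50 from Hill-equation fits of concentration-response data.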

[6] = target: Bile acid receptor (Homo sapiens) (UniProt Q96RI1); experiment: qHTS assay for small molecule antagonists of farnesoid X receptor signaling (AID 588526; calls by dose curve)
Method in brief: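 Beta-lactamase reporter antagonist mode: HEK293T FXR-UAS-bla cells, titrated compound, CDCA stimulation, 16 h 37 C, CCF4 dye 2 h RT. Data normalized to CDCA 50 uM and DMSO; Hill-fit IC50.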

[7] = target: Bile acid receptor (Homo sapiens) (UniProt Q96RI1); experiment: qHTS assay for small molecule agonists of farnesoid X receptor signaling (AID 588527; calls by dose curve); details: HEK293T FXR-UAS-bla, beta-lactamase ratio, 16 h; stronger effect = higher value
Method in brief: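 Agonist-mode beta-lactamase reporter in GeneBLAzer FXR-UAS-bla HEK293T cells, titration up to 92 uM, 16 h exposure at 37 C, CCF4 fluorescence. Response scaled to DMSO (0%) and 100 uM chenodeoxycholic acid (100%), then Hill-fitted for EC50 and efficacy.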

[8] = target: Glucocorticoid receptor (Homo sapiens) (UniProt P04150); experiment: qHTS assay for small molecule agonists of glucocorticoid receptor signaling (AID 588532; active = well fitted curve in the direction sought with a large enough effect in the signal ratio, with a control signal flat; the % refers to the signal ratio); details: HeLa MMTV-bla, beta-lactamase ratio, agonist, 18 h; stronger effect = higher value; percent of dexamethasone control, DMSO zero
Method in brief: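 Agonist-mode qHTS: GRE-driven beta-lactamase in HeLa cells exposed 18 h to titrated compounds (up to 92 uM), then CCF4 ratio read after 2 h at RT; Hill-fitted EC50, efficacy relative to 0.1 uM dexamethasone.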

[9] = target: Peroxisome proliferator-activated receptor gamma (Homo sapiens) (UniProt P37231); experiment: qHTS assay for small molecule agonists of peroxisome proliferator-activated receptor gamma signaling (AID 588536; active = well fitted curve in the direction sought with a large enough effect in the signal ratio, with a control signal flat, not every such curve was filed as active; the % refers to the signal ratio)
Method in brief: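 Ratiometric blue/green fluorescence (405 nm excitation; 460 and 530 nm emission) from CCF4-loaded HEK293 reporter cells serves as signal. Exposure to test compounds lasts 16 h at 37 C in medium containing 1% charcoal/dextran-treated serum.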

[10] = target: Peroxisome proliferator-activated receptor gamma (Homo sapiens) (UniProt P37231); experiment: qHTS assay for small molecule antagonists of peroxisome proliferator-activated receptor gamma signaling (AID 588537; active = well fitted inhibition curve with a large enough effect in the signal ratio, with a control signal flat, not every such curve was filed as active; the % refers to the signal ratio;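 also: reporter cells co-stimulated with 50 nM rosiglitazone agonist during compound treatment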)
Method in brief: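 Inhibitors of agonist-stimulated UAS-bla reporter activity were sought in HEK293 cells; rosiglitazone (50 nM) defined full signal and DMSO baseline. Curves fitted to Hill model gave IC50 and efficacy.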

[11] = target: Thyroid hormone receptor beta (Homo sapiens) (UniProt P10828); experiment: qHTS assay for small molecule agonists of thyroid hormone receptor beta signaling (AID 588545; calls by dose curve)
Method in brief: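 Agonist activity was read as beta-lactamase CCF4 fluorescence (405 ex, 460/530 em), scaled between DMSO (0%) and 10 nM T3 (100%), then Hill-fitted for EC50 and efficacy. HEK 293 TR-UAS-bla cells in 2% charcoal/dextran FBS medium were exposed 18 h at 37 C.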

[12] = qHTS assay for small molecule agonists of the antioxidant response element (ARE) signaling pathway (AID 651741; active = well fitted activation curve with a large enough effect in the signal ratio; the % refers to the signal ratio; also: potency is read from the fitted curve at half-maximal effect)
Method in brief: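 Seeding 2,000 ARE-bla HepG2 cells per well preceded a 5 h incubation at 37 C/5% CO2 and a 16 h compound exposure at 37 C. Beta-lactamase reporter activity was then quantified by fluorescence after 2 h with LiveBLAzer B/G FRET substrate.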

[13] = qHTS assay for small molecule activators of the nuclear factor-kappa B (NF-kB) signaling pathway (AID 651749; active = well fitted activation curve with a large enough effect in the signal ratio; the % refers to the signal ratio); details: NF-kB-bla ME-180 cells, beta-lactamase FRET ratio, 16 h; activation: stronger effect = higher value
Method in brief: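 Stably transfected ME-180 line; NF-kB response element upstream of beta-lactamase. Treatment: compound or DMSO, 16 hr. Detection: fluorescent FRET substrate.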

[14] = target: Tumor necrosis factor (Homo sapiens) (UniProt P01375); experiment: qHTS assay to identify small molecules that stimulate Tumor Necrosis Factor-alpha (TNF-alpha) secretion (AID 651757; active = well fitted curve in the direction sought with a large enough effect in the signal ratio; the % refers to the signal ratio)
Method in brief: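 THP-1 cells were exposed to compounds for 17 hrs at 37 C, after which secreted TNF-alpha was measured by homogeneous HTRF (TR-FRET) using cryptate- and XL665-labeled anti-TNF-alpha antibodies, read after 3 hr at room temperature.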

[15] = Cellular Toxicity (caspase-3) NIH 3T3 (AID 666)
Method in brief: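 Mouse NIH 3T3 fibroblasts (1000 cells/well) were treated with compound for 16 hr at 37°C in complete medium; caspase-3/7 activity was read by Caspase-Glo luminescence. Normalized to DMSO and 100 uM tamoxifen; AC50 from Hill fits.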

[16] = Cell Viability - LYMP2-004 (AID 966); also: nearly all actives have a fitted effect of over 65% in size
Method in brief: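 Human lymphoblastoid cells (2500/well) in complete medium were treated with compounds for 24 hr at 37 C, then intracellular ATP was measured by CellTiter-Glo luminescence. AC50 values came from Hill-equation fits of concentration-response data.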

[17] = Cell Viability - LYMP2-021 (AID 974);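 also: compound exposure lasts 24 hours at 37 °C; nearly all actives have a fitted effect of over 55% in size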
Method in brief: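 Human lymphoblastoid cells (2500/well) were preincubated 5 hr at 37 C, then exposed to compounds for 24 hr at 37 C in complete medium. Intracellular ATP was read by CellTiter-Glo luminescence; AC50 came from Hill-equation fits of concentration-response data.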

[18] = qHTS assay for small molecule antagonists of peroxisome proliferator-activated receptor delta signaling (AID 588535); details: HEK293T PPARd-UAS-bla, beta-lactamase FRET ratio, 18 h; 460 nm channel;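 also: cells co-treated with a PPAR-delta agonist as stimulator during compound exposure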
Method in brief: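 Cell-based beta-lactamase assay in antagonist mode: 4000 HEK293T PPAR-delta-UAS-bla cells per well, 5 hr preincubation then 18 hr compound incubation at 37 C. IC50 obtained by Hill equation fitting.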

[19] = target: Retinoic acid receptor RXR-alpha (Homo sapiens) (UniProt P19793); experiment: qHTS assay for small molecule agonists of retinoid X receptor alpha signaling (AID 588544; calls by dose curve)
[20] = Cell Viability - LYMP2-002 (AID 977);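 also: compound exposure lasted 24 h at 37 °C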
Method in brief: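 Cytotoxicity is scored as concentration-dependent loss of cellular ATP in a human lymphoblastoid line after 24 hr compound treatment at 37 C. AC50 is obtained by modelling concentration-response data with the Hill equation.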

Chain of Peroxisome proliferator-activated receptor gamma (Homo sapiens) (P37231 whole entry, looked up): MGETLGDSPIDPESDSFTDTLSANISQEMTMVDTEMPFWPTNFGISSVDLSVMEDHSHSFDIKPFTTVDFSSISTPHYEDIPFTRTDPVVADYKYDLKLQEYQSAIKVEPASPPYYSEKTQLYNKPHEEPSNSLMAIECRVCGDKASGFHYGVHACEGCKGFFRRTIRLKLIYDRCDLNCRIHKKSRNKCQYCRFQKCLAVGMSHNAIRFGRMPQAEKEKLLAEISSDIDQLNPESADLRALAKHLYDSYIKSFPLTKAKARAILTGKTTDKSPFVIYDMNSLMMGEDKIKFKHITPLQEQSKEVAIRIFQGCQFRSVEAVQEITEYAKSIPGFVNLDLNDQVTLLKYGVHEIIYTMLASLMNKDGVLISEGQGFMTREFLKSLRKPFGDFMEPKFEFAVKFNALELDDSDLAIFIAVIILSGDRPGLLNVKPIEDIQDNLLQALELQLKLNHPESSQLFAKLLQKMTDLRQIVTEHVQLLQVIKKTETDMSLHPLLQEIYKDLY
Chain of Bile acid receptor (Homo sapiens) (Q96RI1 whole entry, looked up): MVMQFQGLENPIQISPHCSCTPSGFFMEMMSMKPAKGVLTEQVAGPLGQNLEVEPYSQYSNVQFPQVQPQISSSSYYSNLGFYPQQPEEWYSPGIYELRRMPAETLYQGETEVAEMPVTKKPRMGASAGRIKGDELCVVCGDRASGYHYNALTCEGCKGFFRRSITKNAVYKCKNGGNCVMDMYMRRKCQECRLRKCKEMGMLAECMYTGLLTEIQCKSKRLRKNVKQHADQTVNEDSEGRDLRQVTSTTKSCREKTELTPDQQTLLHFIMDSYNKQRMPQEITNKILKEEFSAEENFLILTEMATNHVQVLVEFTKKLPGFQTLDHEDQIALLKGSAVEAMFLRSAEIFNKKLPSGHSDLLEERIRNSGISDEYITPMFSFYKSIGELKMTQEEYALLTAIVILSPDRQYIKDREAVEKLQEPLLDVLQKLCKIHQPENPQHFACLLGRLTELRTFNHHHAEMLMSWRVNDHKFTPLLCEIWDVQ
Chain of Retinoic acid receptor RXR-alpha (Homo sapiens) (P19793 whole entry, looked up): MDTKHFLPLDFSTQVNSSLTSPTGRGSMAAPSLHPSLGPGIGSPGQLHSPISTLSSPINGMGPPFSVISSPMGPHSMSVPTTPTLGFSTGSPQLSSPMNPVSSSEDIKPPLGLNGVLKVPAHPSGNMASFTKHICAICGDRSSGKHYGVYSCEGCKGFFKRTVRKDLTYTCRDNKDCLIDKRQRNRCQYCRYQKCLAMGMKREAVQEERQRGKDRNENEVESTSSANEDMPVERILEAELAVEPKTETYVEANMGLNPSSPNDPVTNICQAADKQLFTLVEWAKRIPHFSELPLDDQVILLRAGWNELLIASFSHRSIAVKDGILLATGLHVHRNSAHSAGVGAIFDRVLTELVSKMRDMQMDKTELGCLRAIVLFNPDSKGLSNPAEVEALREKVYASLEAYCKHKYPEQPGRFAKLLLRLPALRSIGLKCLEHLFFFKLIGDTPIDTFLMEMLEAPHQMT
Chain of Thyroid hormone receptor beta (Homo sapiens) (P10828 whole entry, looked up): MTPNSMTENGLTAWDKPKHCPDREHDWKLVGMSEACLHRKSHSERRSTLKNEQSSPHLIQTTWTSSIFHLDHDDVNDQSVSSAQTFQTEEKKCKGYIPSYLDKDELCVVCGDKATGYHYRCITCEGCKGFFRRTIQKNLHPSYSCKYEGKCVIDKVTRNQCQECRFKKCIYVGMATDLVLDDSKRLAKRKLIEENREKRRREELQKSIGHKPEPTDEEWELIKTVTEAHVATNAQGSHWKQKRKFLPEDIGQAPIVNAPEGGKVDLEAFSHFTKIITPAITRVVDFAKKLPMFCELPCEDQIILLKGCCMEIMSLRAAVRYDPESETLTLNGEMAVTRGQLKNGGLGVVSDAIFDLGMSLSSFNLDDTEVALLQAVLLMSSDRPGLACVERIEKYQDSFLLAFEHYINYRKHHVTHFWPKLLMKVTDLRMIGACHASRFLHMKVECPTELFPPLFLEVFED
Chain of Glucocorticoid receptor (Homo sapiens) (P04150 whole entry, looked up): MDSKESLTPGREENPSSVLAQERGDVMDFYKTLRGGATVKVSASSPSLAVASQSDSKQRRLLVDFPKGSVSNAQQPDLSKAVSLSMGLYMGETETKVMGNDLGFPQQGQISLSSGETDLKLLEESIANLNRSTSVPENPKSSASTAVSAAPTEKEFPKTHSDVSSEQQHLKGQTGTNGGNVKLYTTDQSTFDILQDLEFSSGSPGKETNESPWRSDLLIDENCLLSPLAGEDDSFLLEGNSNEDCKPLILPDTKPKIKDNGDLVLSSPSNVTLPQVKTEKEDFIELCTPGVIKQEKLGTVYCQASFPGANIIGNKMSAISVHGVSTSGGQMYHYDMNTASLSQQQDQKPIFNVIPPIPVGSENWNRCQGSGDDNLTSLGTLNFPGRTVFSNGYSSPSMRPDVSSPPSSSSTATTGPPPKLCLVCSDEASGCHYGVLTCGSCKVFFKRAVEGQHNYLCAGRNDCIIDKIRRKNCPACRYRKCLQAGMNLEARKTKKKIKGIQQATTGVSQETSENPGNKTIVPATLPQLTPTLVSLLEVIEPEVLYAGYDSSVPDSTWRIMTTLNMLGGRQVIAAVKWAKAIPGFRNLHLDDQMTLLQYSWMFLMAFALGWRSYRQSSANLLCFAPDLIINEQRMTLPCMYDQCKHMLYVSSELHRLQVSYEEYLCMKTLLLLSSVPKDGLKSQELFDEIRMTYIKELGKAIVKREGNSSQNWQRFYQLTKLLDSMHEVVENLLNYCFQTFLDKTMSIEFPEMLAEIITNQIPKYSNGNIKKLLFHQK
Chain of Tumor necrosis factor (Homo sapiens) (P01375 whole entry, looked up): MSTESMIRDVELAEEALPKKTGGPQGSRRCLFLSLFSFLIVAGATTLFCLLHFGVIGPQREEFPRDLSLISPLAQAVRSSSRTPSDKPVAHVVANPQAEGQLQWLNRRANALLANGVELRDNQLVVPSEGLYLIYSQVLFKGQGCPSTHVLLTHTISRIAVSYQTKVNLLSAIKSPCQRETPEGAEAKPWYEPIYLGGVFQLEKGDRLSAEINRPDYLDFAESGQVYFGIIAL

Row | Compound | outcome [1] | caspase-3 activation [2] | outcome [3] | Potency [4] | Potency [5] | outcome [6] | activation [7] | activation [8] | outcome [9] | Potency [10] | outcome [11] | Potency [12] | activation [13] | outcome [14] | outcome [15] | Potency [16] | Potency [17] | max response [18] | Potency [19] | Potency [20]
1 | O=C(Cl)/C=C/C(=O)Cl | inactive | -3.63% (inactive) | inactive | inactive | inactive | inactive | 1.15% (inactive) | 18.2% (inactive) | inactive | inactive | inactive | inactive | 2.63% (inactive) | inactive |  |  |  |  |  | 
2 | Nc1c(Cl)c(Cl)nc(C(=O)O)c1Cl |  |  | inactive |  | inactive |  |  |  |  | inactive | inactive | inactive | -0.763% (inactive) and -1.51% (inactive) and -1.13% (inactive) |  | inactive | inactive | inactive |  |  | 
3 | Oc1ccc(Cl)cc1Cl |  |  | inactive | inactive | inactive | inactive | -2.46% (inactive) and -2.63% (inactive) | -5.35% (inactive) and -2.01% (inactive) |  | inactive |  | inactive |  | inactive |  | inactive |  | 0.988% | inactive | 
4 | CCC[CH2][Sn]([Cl])([Cl])[Cl] | inactive | 6.84% (inactive) |  |  | inactive | inactive | -3.23% (inactive) and -2.97% (inactive) |  |  | inactive | inactive | 13.3 µM (active) | -0.955% (inactive) and -1.49% (inactive) | inactive | inactive | inactive |  | 31.1% and 8.78% |  | 
5 | ClC(Cl)=C(Cl)Cl |  |  | inactive |  | inactive | inactive | 0.975% (inactive) and -2.66% (inactive) |  |  | inactive | inactive | inactive | 0.509% (inactive) and -0.543% (inactive) |  |  |  | inactive |  |  | inactive
6 | O=NN(CCO)CCO | inactive |  |  | inactive |  | inactive | 3.77% (inactive) |  |  |  |  | inactive |  |  |  | inactive |  |  | inactive | inactive
7 | CCOc1ccc(N)cc1 | inactive | -17.4% (inactive) | inactive | inactive | inactive | inactive | -2.12% (inactive) |  |  |  |  |  | -0.228% (inactive) | inactive | inactive | inactive | inactive |  | inactive | 
8 | C=CC(=C)C |  |  | inactive | inactive |  | inactive | -1.71% (inactive) |  | inactive | inactive | inactive |  |  |  |  | inactive | inactive | -16.7% | inactive | 
9 | COc1ccc(N)cc1 |  |  | inactive | inactive | inactive |  |  | -7.51% (inactive) and 3.18% (inactive) | inactive |  |  |  |  |  |  |  | inactive | 35% | inactive | inactive
10 | CC(C)(c1ccccc1)c1ccc(O)cc1 |  |  |  |  | inactive | inactive | 1.02% (inactive) and 4.37% (inactive) | 2.95% (inactive) and 9.77% (inactive) | inactive |  | inactive |  | -0.397% (inactive) and -3.49% (inactive) | inactive | inactive |  |  | 13% |  | 
11 | OCC(Br)CBr (stereo unspecified) | inactive |  |  |  | inactive | inactive | 0.562% (inactive) | 4.78% (inactive) |  | inactive |  | inactive |  | inactive | inactive | inactive |  | 7.4% | inactive | 
12 | S=C=Nc1cccc2ccccc12 | inactive | -4.28% (inactive) |  |  | inactive | inactive | -1.78% (inactive) | 2.48% (inactive) | inactive |  | inactive | 47.3 µM (active) | 2.04% (inactive) | inactive |  | inactive | inactive | -3.26% |  | 
13 | CN=C=S |  | -3.52% (inactive) | inactive | inactive |  | inactive | 2.73% (inactive) and -2.27% (inactive) |  | inactive | inactive |  | inactive | 0.411% (inactive) and -0.263% (inactive) | inactive | inactive | inactive | inactive | 11.4% | inactive | inactive
